Source: PubChem BioAssay
HT1080 IDH1KD tx: toxicity to HT-1080 IDH1 knockdown cells (counter line); HT-1080 IDH1 knockdown viability, ATP luminescence, 48 h; Potency, µM (highest dose often 46.1 µM), actives largely listed as cytotoxic; actives 2% (n = 360,000); AID 686971
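% activity derives from luminescence (CellTiter-Glo), normalised to DMSO and no-cell wells. HT-1080-IDH1KD cells, 750/well, had 48 h compound exposure at 37 °C.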
HT1080NT lethal: kills 2HG-producing HT-1080-NT fibrosarcoma cells. HT-1080-NT fibrosarcoma viability, CellTiter-Glo ATP luminescence, 48 h. Potency, µM (highest dose often 46.1 µM), hits mostly cytotoxic. actives 1.6% (n = 360,000);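 also: NT is the 2HG producing partner of a matched IDH1 knockdown line; nearly all actives have a fitted effect of over 55% in size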
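Toxicity toward the 2HG-producing NT line was scored as %Activity, normalised to DMSO and no-cell wells, from CellTiter-Glo luminescence after 48 hours' treatment.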
MCF10A rerep: DNA re-replication induction in MCF 10a cells | MCF 10A DNA re-replication, Hoechst nuclear intensity, 48 h | Potency, µM (series often up to 46.1 µM), hits mostly activators | actives 2.9% (n = 350,000); also: nearly all actives have a fitted effect of over 50% in size
KB-3-1 cytotox: KB-3-1 parental cell cytotoxicity | Potency, µM (doses to about 46.1 µM), usual class: cytotoxic | KB-3-1 viability, CellTiter-Glo ATP luminescence, 72 h | actives 1.4% (n = 400,000); also: nearly all actives have a fitted effect of over 60% in size
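Cells are dispensed, compounds pinned in, plates held at 37 °C for 72 h, then CellTiter-Glo is added and luminescence read after 10 minutes. Cell line: parental KB-3-1 in phenol-red-free DMEM, 10% FBS.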
SW480 rereplic: induces DNA re-replication in SW480 colon adenocarcinoma cells; Potency, µM (top dose mostly 46.1 µM), hits mostly activators; actives 1.8% (n = 340,000); SW480 DNA re-replication, Hoechst DNA content imaging, 48 h; also: nearly all actives have a fitted effect of over 55% in size
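First, 250 cells per well were seeded. Next, compound or vehicle (23 nL) was pinned in, plates sat 48 hr at 37 C. Finally Hoechst was added for 40 min before fluorescence scanning.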
KB-V1 MDR tox: KB-V1 MDR subline cytotoxicity; KB-V1 MDR cells viability, CellTiter-Glo, 72 h; actives 3.4% (n = 400,000); Potency, µM (series often up to 46.1 µM), actives largely listed as cytotoxic; also: nearly all actives have a fitted effect of over 60% in size
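KB-V1, DMEM (no phenol red) + 10% FBS; cpd pin-transferred, titration series; 72 h, 37 degrees C; CellTiter-Glo, luminescence. Data normalized, curve-fit.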
A number is an active result; i = inactive; ? = inconclusive; nt = no result given; ! = repeats disagree; [ ] = dose if it differs, or a comment. This is a sample that favours compounds with a hit; in the whole collection about 7.9% have one here. Calls follow the shape of the dose curve; as a rule, active = well fitted curve in the direction sought with a large enough effect; inconclusive = small, poorly fitted or top-dose-only effect, or another doubt; inactive = no such curve, though single readings can be large; an effect the other way counts as inactive or inconclusive.

SMILES	HT1080 IDH1KD tx	HT1080NT lethal	MCF10A rerep	KB-3-1 cytotox	SW480 rereplic	KB-V1 MDR tox
CCCCC(O)(c1ccc(CC)cc1)C(CN1CCOCC1)c1ccccc1 (stereo unspecified)	?	?	?	16.4µM	?	i
O=C1c2oc3ccccc3c(=O)c2C(c2cccnc2)N1Cc1ccco1 (stereo unspecified)	i	i	i	i	i	7.31µM
O=[N+]([O-])c1cc(-c2nc(-c3ccccc3)no2)ccc1NCCc1ccccc1	nt	nt	nt	i	nt	i
C1NNCC12CNNC2	i	?	nt	nt	nt	nt
Cc1cccc(CSc2ccc(S(=O)(=O)N3CCCC3)cn2)c1	i	i	i	i	i	i
CCCCCN=Cc1c(C)[nH]n(-c2nc3ccccc3s2)c1=O	5.01µM	11.2µM	i	2.59µM	i	2.31µM
COCOc1cccc(CN2CCC2(C)C(=O)Nc2ccc(C)cc2)c1 (stereo unspecified)	i	?	nt	i	nt	i
COc1ccccc1NC(=O)CSc1nc2c(oc3ccccc32)c(=O)n1-c1ccccc1F	nt	nt	nt	i	nt	i
Cc1ccc2c(c1)C(=O)N1[C@H]3c4cc(Cl)ccc4OC[C@@H]3[C@H](c3ccccc3)[C@]1(C)C(=O)N2	?	i	10.3µM	?	?	i
CCN1CCN(C(=O)c2cc(-c3ccc(Cl)s3)nc3ccccc23)CC1	?	?	?	i	i	i
CCn1c(-c2cc3c(C(F)(F)F)nn(C)c3s2)n[nH]c1=S	i	i	i	?	i	10µM
Oc1ccc(N=Nc2ccc3c(c2)OCCO3)c2ncccc12	3.7µM	?	?	i	i	?
CCOC(=O)C1CCN(C(c2cccnc2)c2c(NC(=O)c3ccco3)sc(C)c2C)CC1 (stereo unspecified)	?	i	?	3.3µM	?	2.9µM
O=C(NCCc1ccccc1)c1ccc2c(c1)N(Cc1ccc(Cl)cc1)C(=O)CS2	nt	nt	nt	23.1µM	nt	i
COc1ccc(CN(Cc2ccccn2)C(=O)CN2C(=O)C(C)Oc3ccccc32)cc1 (stereo unspecified)	i	i	i	i	i	2.1µM
COc1ccc(OC)c(NC(=O)c2cc(-c3ccc(Cl)s3)nc3ccccc23)c1	nt	nt	nt	i	nt	i
CC[C@H](c1ccc(O)cc1)[C@@H](CC)c1ccc(O)cc1	nt	nt	11.4µM	nt	i	nt
CCC(C)CN1C(=O)CSCC1(C)C(=O)NC(C)C (stereo unspecified)	i	i	nt	i	nt	i
Cc1ccc(-n2c(=O)c3c(c4cc(C)ccc4n3C)n(CC(=O)NCCC3=CCCCC3)c2=O)cc1	nt	nt	nt	i	nt	i
CCOc1ccccc1NC(=O)Cn1c(=O)n(CC(=O)NCc2ccccc2Cl)c(=O)c2sccc21	nt	nt	nt	i	nt	i
CCN(CC)S(=O)(=O)c1ccc(-c2cn3ccccc3n2)cc1	i	i	nt	i	nt	?
Cc1ccc(C)c(OCC(=O)NC2CCCCCC2)c1	i	i	?	i	i	13µM
N/C(=N\OC(=O)c1cccc(C(F)(F)F)c1)c1cnccn1	i	i	i	i	i	i
COc1ccc(NC(=O)c2cccc(N3CCCS3(=O)=O)c2)cc1OC	nt	nt	nt	i	nt	i
CCC1CCCCN1S(=O)(=O)c1ccc(C(=O)Nc2nnc(-c3ccccc3Cl)o2)cc1 (stereo unspecified)	8.2µM	?	?	?	?	?
SMILES	HT1080 IDH1KD tx	HT1080NT lethal	MCF10A rerep	KB-3-1 cytotox	SW480 rereplic	KB-V1 MDR tox
O=C(Nc1ccccc1Sc1ccccc1)c1cnn2c1NC(=C1CC1)C=C2C(F)(F)F	i	i	nt	nt	nt	nt
CCn1c(=N)c(S(=O)(=O)c2ccccc2)cc2c(=O)n3ccccc3nc21	i	i	6.5µM	i	i	i
COc1ccc(NC(=O)CN2C(=O)C(C)Oc3ccccc32)cc1 (stereo unspecified)	i	i	i	i	i	?
Cc1nnn(-c2nonc2N)c1C(=O)N/N=C/c1ccccc1O	8.2µM	6.51µM	i	?	2.59µM	?
COCCN1C=C(C(=O)OC)C(c2ccc(OC)c(OC)c2)C(C(=O)OC)=C1	i	i	i	i	i	i
CCOc1ccccc1NC(=O)c1nc(S(=O)(=O)Cc2cccc(C)c2)ncc1Cl	i	i	?	5.2µM!	3.3µM	?
Cc1csc(NC(=O)c2sc3nc(-c4cccs4)ccc3c2N)n1	?	i	i	i	?	21µM
Cc1cc(C)n2nc(SCC(=O)N3CC(C)CC(C)C3)nc2n1 (stereo unspecified)	i	i	i	i	i	?
CCC1CCCCN1c1nc(-c2ccncc2)nc2ccccc12 (stereo unspecified)	?	18µM	23µM	?	?	?
O=C(CN1CCc2ccccc2C1)NC1CCCC1	i	i	i	i	18µM	i
CCC(CNc1cc(OC)cc2cccnc12)NC1CCCCC1 (stereo unspecified)	i	i	?	i	i	i
C=CCn1c(Cc2cccs2)nnc1SCC(=O)Nc1ccc(OC)c(OC)c1	i	i	i	i	i	23µM
CN(C)C1(CNC(=O)COc2cccc(Cl)c2)CCCCC1	nt	nt	nt	i	nt	?
O=C(NNC(=O)c1cc(Br)ccc1Cl)c1csc(N2CCOCC2)n1	i	i	i	i	i	?
COc1c(-c2ccc(O)cc2)oc2cc(O)cc(O)c2c1=O	i	i	i	i	i	i
Cc1cc2ccccc2c[n+]1C1CCCCC1	nt	nt	nt	4.61µM	nt	i
CCCCn1c(=O)nc2n(-c3ccc(C)cc3)c3ccccc3cc-2c1=O	i	i	i	i	i	?
COc1ccc(NC(=O)c2ccc(N(C)S(C)(=O)=O)cc2)cc1OC	i	i	i	i	i	?
COc1cccc(-c2ccc(C#N)c(OC(=O)c3c(Cl)cccc3Cl)n2)c1	i	i	i	i	i	16µM
CC1=C(C(=O)OCc2ccccc2)C(c2cccc([N+](=O)[O-])c2)NC(=O)N1C (stereo unspecified)	i	i	0.82µM	i	i	?
O=C1NC(=O)C(c2cn(-c3ccccc3)nc2-c2ccc(F)cc2)N1 (stereo unspecified)	i	i	18µM	i	?	i
CCOc1cc(CNC(=O)C2COc3ccccc3C2)cc(OCC)c1OCC (stereo unspecified)	nt	nt	nt	i	nt	i
O=C(NNc1ncnc2c1cnn2-c1cccc(Cl)c1)c1ccco1	i	?	?	i	21µM	i
N#Cc1ccccc1Sc1ccccc1C(=O)Nc1ccc(Br)cc1	i	i	i	i	i	18.4µM
CC(=O)NCCCS(=O)(=O)O	nt	nt	i	nt	i	nt
